Screening data deposited in PubChem by National Center for Advancing Translational Sciences (NCATS).
The list is not random: actives were taken first. Their share in the collection is about 9%.
BAZ2B block = BAZ2B (human) inhibition. AlphaScreen BAZ2B-H3K14Ac peptide displacement. Potency, µM (doses to about 114 µM), for inactives: at the highest dose activity change, negative = inhibition, hits mostly inhibitors. 360,000 compounds, 4.4% hits. AID 504333; also: % is scaled to controls: 0 for no effect and ±100 for the full control effect; nearly all actives have a fitted effect of over 60% in size
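BAZ2B 50 nM plus b-H3(5-23)K14Ac 50 nM, PBS pH 7.4/0.01% Tween-20, 30 min RT; compound added (max 110 uM), 30 min RT; streptavidin donor/Ni-chelate acceptor beads 10 ug/mL final, 20 min dark; AlphaScreen read.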
G9a inh = inhibitors of human histone lysine methyltransferase G9a. Q96KQ7. G9a H3K9 monomethylation, AlphaScreen, 2 h. Potency, µM (top dose mostly 102 µM), for inactives: at the top dose activity, negative = inhibition, usual class: inhibitors. 350,000 compounds, 8.8% hits. AID 504332; also: % is scaled to controls: 0 for no effect and ±100 for the full control effect; nearly all actives have a fitted effect of over 75% in size
Target sequence (Q96KQ7 913-1193 limits assumed): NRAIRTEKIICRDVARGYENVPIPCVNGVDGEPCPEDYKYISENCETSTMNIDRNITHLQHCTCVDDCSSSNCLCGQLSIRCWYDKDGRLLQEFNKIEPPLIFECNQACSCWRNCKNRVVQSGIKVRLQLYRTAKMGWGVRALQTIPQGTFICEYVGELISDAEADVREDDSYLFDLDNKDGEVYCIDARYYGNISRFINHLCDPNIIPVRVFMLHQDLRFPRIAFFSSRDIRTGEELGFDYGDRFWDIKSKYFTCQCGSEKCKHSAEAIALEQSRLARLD
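G9a (20 nM) preincubated 15 min RT with compounds, then 500 nM biotinylated H3K9 peptide and 20 uM SAM added; 2 h RT reaction. Monomethyl-H3K9 product detected by AlphaScreen with anti-H3K9me1 antibody, streptavidin donor and anti-rabbit IgG acceptor beads.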
HP1b chromo inh = inhibitors of HP1-beta chromodomain binding to methylated histone tails; P83916; AlphaScreen HP1-beta / biotin-H3K9me3 peptide binding; Potency, µM (series often up to 114 µM), inactives show at the highest dose activity change, negative = inhibition, hits mostly inhibitors; 390,000 compounds, 0.56% hits; also: nearly all actives have a fitted effect of over 70% in size
Target sequence (P83916 whole entry, looked up): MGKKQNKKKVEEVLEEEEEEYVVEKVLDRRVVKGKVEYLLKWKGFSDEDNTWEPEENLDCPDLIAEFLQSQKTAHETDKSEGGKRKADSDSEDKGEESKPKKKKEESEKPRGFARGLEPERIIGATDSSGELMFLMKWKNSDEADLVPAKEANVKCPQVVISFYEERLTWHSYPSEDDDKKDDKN
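AlphaScreen: HP1-beta (50 nM) preformed 30 min with biotin-H3(1-18)K9me3 peptide (50 nM) in PBS pH 7.4, 0.01% Tween-20. Compound added for 30 min at RT, then streptavidin donor/nickel chelate acceptor beads (10 ug/mL) for 30 min.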
PLK1 PBD inh = PLK1 (human) polo-box domain binding inhibition | 360,000 compounds, 2.8% hits | P53350 | Plk1 PBD binding of FITC phosphopeptide, fluorescence polarization | Potency, µM, without a hit: max response, negative = inhibition, usual class: inhibitors; also: series mostly up to about 57 µM; % is scaled to controls: 0 for no effect and ±100 for the full control effect; nearly all actives have a fitted effect of over 65% in size
12-LOX inh = inhibitors of human 12S-lipoxygenase ALOX12; purified 12hLO, xylenol orange hydroperoxide absorbance; 580,000 compounds, 1.1% hits; Potency, µM (doses to about 108 µM), inactives show at the highest dose activity change, negative = inhibition, usual class: inhibitors; P18054; also: % is scaled to controls: 0 for no effect and ±100 for the full control effect
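Hydroperoxide product was detected by ferrous iron/xylenol orange as the 573 to 405 nm absorbance ratio. Arachidonic acid at 40 uM (final) was turned over for 30 min at room temperature by 150 nM human 12hLO, pH 7.0 Hepes buffer, after 15 min compound preincubation.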
JMJD2A Tudor inh = blocks the human JMJD2A Tudor domain; O75164; AlphaScreen JMJD2A-Tudor / H3K4me3 peptide binding; Potency, µM (doses to about 114 µM), for inactives: top-dose activity change, negative = inhibition, hits mostly inhibitors; 390,000 compounds, 4.4% hits; AID 504339; also: % is scaled to controls: 0 for no effect and ±100 for the full control effect; nearly all actives have a fitted effect of over 50% in size
* marks the source's active call; other numbers are inactive results; i = inactive; ? = inconclusive; nt = no result shown; [ ] = dose if it differs, or a comment. Calls follow the shape of the dose curve; as a rule, active = well fitted curve in the direction sought with a large enough effect; inconclusive = small, poorly fitted or top-dose-only effect, or another doubt; inactive = no such curve, though single readings can be large; an effect the other way counts as inactive or inconclusive. Potency is read from the fitted curve at half-maximal effect.

SMILES	BAZ2B block	G9a inh	HP1b chromo inh	PLK1 PBD inh	12-LOX inh	JMJD2A Tudor inh
O=C(COC(=O)c1ccccc1Nc1ccccc1)NCc1ccccc1Cl	1.5%	-1.2%	18.0%	4.9%	-10.9%	-7.3%
CCc1ccc(S(=O)(=O)N2CC(=O)Nc3ccccc32)cc1	-5.0%	27.0%[59 µM]	17.0%	-2.7%	-48.3%[57.4 µM]	-17.0%
Cc1[nH]c(=O)[nH]c(=O)c1N1CCOCC1	-0.9%	nt	20.4%	2.1%	16.4%	11.8%[11.4 µM]
Cn1c(CN2CCCC2)nc2cc(NC(=O)c3cccs3)ccc21	?	14.1µM*	20.3%	-8.7%	-10.1%	-35.6%
COC(=O)c1ccc(CN(C)S(=O)(=O)c2ccc(C)cc2)o1	3.0%	-3.2%	28.4%	-4.7%	12.5%	-7.0%
Cc1cc(C)c2oc(C(=O)N(Cc3ccc(C)o3)c3ccccn3)cc(=O)c2c1	nt	nt	nt	nt	-7.7%	nt
CN(C)C(=O)N1CCN(C(=O)N(C)C)CC1	nt	4.7%[59 µM]	47.8%	-28.4%	?	-5.3%[57.1 µM]
C=C1C(=O)CC2=C1[C@](Cc1ccc(F)cc1)(C(=O)OC)N(C(=O)c1ccccc1)C2	nt	nt	nt	-11.9%	?	nt
CCOc1cc(/C=C2\CCCC(C(=O)C(F)(F)F)=C2O)ccc1O	-33.2%	20µM*	14.9%	-3.4%	?	-32.9%
Cc1ccccc1OCCCC(=O)Nc1ccc2c(c1)OCO2	-9.3%	20µM*	6.8%	-7.0%	?	-20.1%
CCOc1ccc(-c2ccc(SCC(=O)Nc3nnc(CC)s3)nn2)cc1	-2.1%	28.2µM*	9.5%	-14.0%	-3.7%	-17.9%
COc1ccc(-c2ccc(SCC(=O)c3ccccc3)nn2)cc1OC	-17.5%	50.1µM*	17.5%	-3.9%	-1.7%	-20.5%
O=Cc1c2c(cc3ccc(Cl)cc13)CCC2	nt	nt	nt	nt	-13.2%	nt
CN(C)CCn1c2c(c(SCC(=O)Nc3cccc4ccccc34)nc1=O)CCCC2	-4.6%	44.7µM*	15.4%	0.0%	1.3%	-14.9%
COC(=O)N/N=C/c1cn(Cc2ccc(F)cc2)c2ccccc12	-17.6%	-0.3%	29.6%	-5.2%	7.0%	-10.7%
O=C(CSc1nnc2scc(-c3ccccc3)n12)Nc1nsc(-c2ccc(Cl)cc2)n1	nt	nt	27.0%	-0.4%	0.0%	-7.9%
COc1ccc2c(c1)C(n1c(C)ccc1C)C(=O)N2Cc1ccc(C(F)(F)F)cc1 (configuration not stated)	nt	nt	nt	nt	12.6µM*	nt
CCOc1cccc(OCCCCn2ccnc2)c1	50.1µM*	?	?	-6.1%	?	6.31µM*
COc1ccc(C(=O)NCC(C)NC(=O)c2ccc(OC)c(Br)c2)cc1Br (configuration not stated)	nt	nt	45.1%	-1.4%	?	-1.4%
COc1ccc(CNc2ccnc(-c3ccc4c(c3)OCO4)n2)c(OC)c1	nt	-30.4%[0.501 µM]	nt	nt	20µM*	nt
COc1cccc(C(=O)Nc2ccc3c(c2)OC[C@H](C)N(C(=O)C2CCCC2)C[C@@H](C)[C@@H](OC)CN(C)C3=O)c1	nt	nt	nt	1.5%	-4.8%	nt
O=C(C[n+]1ccc(C(=O)N/N=C/c2ccc(Cl)cc2Cl)cc1)c1ccccc1	-8.6%	50.1µM*	22.5%	-3.4%	?	?
Cc1c(C(=O)Nc2ccccc2C(=O)N2CCCC2)cccc1[N+](=O)[O-]	-14.5%	-0.7%	35.3%	-0.4%	-1.9%	-2.9%
COC(=O)CNC(=S)NC(=O)c1ccc(C(C)(C)C)cc1	-22.6%	17.8µM*	21.7%	?	?	-31.8%
CCn1cc(CN2CCc3c([nH]c4ccccc34)C2c2ccc(F)c(OC)c2)c(C)n1 (configuration not stated)	22.4µM*	44.7µM*	?	70.8%	-4.0%	?
SMILES	BAZ2B block	G9a inh	HP1b chromo inh	PLK1 PBD inh	12-LOX inh	JMJD2A Tudor inh
COc1ccc(N=C2C(=O)Nc3ccccc32)cc1	5.8%	?	-2.0%	-8.3%	6.6%	-23.9%
COc1cc(-c2nc3ccccn3c2/N=C/c2cccc(OC)c2O)ccc1O	-15.4%	8.9%	20.2%	-3.6%	?	?
CC(=N\O)/C(CN(C)C)=N/O	0.4%	?	24.0%	-7.2%	-23.3%	79.4µM*
CCN(C(=O)CSc1nc2ccccc2c(=O)n1-c1cccc(C)c1)C1CCS(=O)(=O)C1 (configuration not stated)	10.5%	-28.3%	-7.2%	26.7µM*	492.7%	?
CCn1c(/C=C/c2ccc(O)c(O)c2)nc2ccccc2c1=O	70.8µM*	nt	?	5.4%	14.1µM*	56.2µM*
N/C(=N\OC(=O)c1ccccc1Cl)c1ccccn1	-0.1%	70.8µM*	9.7%	-0.6%	4.8%	-14.6%
CCCCc1nc2cc(C(=O)N3CCCCC3C(=O)OC)ccc2o1 (configuration not stated)	-1.9%	17.2%	10.7%	26.7µM*	14.4%	22.4µM*
Cc1ccc(C#CC[N+]2(CC#Cc3ccc(C)cc3)CCCCC2)cc1	3.5%	89.1µM*	22.5%	-8.3%	?	-23.4%
CC1=NN(c2ccccc2)C(=O)/C1=C\c1ccc(Oc2ccc([N+](=O)[O-])cc2[N+](=O)[O-])cc1	39.8µM*	44.7µM*	?	1.89µM*	-2.3%	39.8µM*
Cc1ccc(C(C)C)c(OCC(=O)Nc2ccc(Cl)cn2)c1	28.9%	47.6%[59 µM]	58.3%	-4.3%	-5.3%	0.3%
COc1cccc(CNC(=O)CCNC(=O)c2ccccc2OC)c1	4.2%	-7.5%	20.0%	-1.0%	i	-0.7%
CCOC(=O)c1scc(-c2ccccc2)c1S(=O)(=O)Nc1ccc(N(C)C)cc1	20µM*	4.47µM*	?	nt	?	14.1µM*
O=C(CNc1ccc2c(c1)OCO2)N/N=C\c1ccccc1Cl	50.1µM*	?	?	-10.4%	-27.5%	?
C#CCOCCOCCOCCNc1nc(N2CCN(C(=O)[C@H](CCCCN)n3cc(CCC(=O)O)nn3)CC2)nc(N2CCN(C(=O)[C@H](Cc3ccc(O)cc3)n3cc(CCO)nn3)CC2)n1	nt	nt	16.6%	-8.4%	?	-14.5%
Cc1c(CCNC(=O)c2ccc(Br)o2)sc2nc(-c3ccc(F)cc3)nn12	-23.1%	-4.6%[59 µM]	23.8%	nt	-27.1%	50.1µM*
CC(C)NC(=O)c1c(Cl)cccc1Cl	nt	nt	nt	nt	9.8%	nt
CC(C)CCOc1ccc(Cl)cc1CN1CCOCC1	4.5%	28.7%[12.7 µM]	56.0%	23.8µM*	11.3%	16.4%[11.4 µM]
COC(=O)/C=C/COc1ccccc1[N+](=O)[O-]	-10.9%	-33.1%	?	3.36µM*	2.4%	?
COC(=O)c1cc(N=Nc2sc(N)nc2C)cc(C(=O)OC)c1	-33.3%	6.3%[12.7 µM]	32.3%	-0.2%	0.0%	-30.7%
COC(=O)COc1ccccc1/C=C1/NC(=O)NC1=O	3.0%	-7.4%[59 µM]	18.1%	-0.7%	7.7%	5.0%
Cc1c(Cl)c([N+](=O)[O-])nn1CC(=O)N1CCc2ccccc2C1	-0.8%	25.9%[0.0925 µM]	15.8%	-4.6%	-0.2%	-8.2%
N#CC1(NC(=O)COC(=O)c2cc(O)c3ccccc3c2O)CCCCC1	50.1µM*	4.47µM*	?	6.7µM*	nt	25.1µM*
